Data on 40 compounds can be found in PubChem BioAssay (NCI).

Each structure is given as a SMILES string. About 83,000 compounds went through this panel and 20% of them were active in at least one assay; those are over-represented in the sample as a whole.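 Single-concentration screen, 48 h exposure, 96-well plates. Endpoint: percent growth. Below 10 = active.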 Activity calls are given as the source filed them.

For the assay, the system named is SN12C renal. The experiment in a line: NCI-60 one-dose screen, 48 h (100 = growth as untreated, 0 = no growth, -100 = all killed). Particulars: 10 µM unless noted. As for the experimental part:
Growth inhibition of the SN12C human tumor cell line is measured as a screen for anti-cancer activity. Cells are grown in 96 well plates and exposed to the test compound for 48 hours. Compounds are tested at a single concentration, which is 10^-5 M for most compounds. The reported endpoint is percent growth (GI% or GIPRCNT), where numbers from 0 - 100% represent growth inhibition, and numbers from -100% - 0 represent cell death. For example, a value of 40 represents 60% growth inhibition. A value of 0 means no net growth occurred over the course of the experiment. A value of -40 indicates 40% of cells at the beginning of the experiment died by the end of the experiment. A value of -100 means all cells are dead at the end of the experiment.
NCI-60 Human Tumor Cell Lines Screen was performed using the standard one-dose NCI protocol, which is described in more detail at https://dtp.cancer.gov/discovery_development/nci-60/default.htm.
Compounds with GIPRCNT values below 10 were considered active. Activity score was based on GIPRCNT using the following formula: […]
Score is 0 for GIPRCNT values of 100 or above, 50 for GIPRCNT values of 0, and 100 for GIPRCNT values of -100.
In the case of `Cn1ccnc1C(=O)/C=C/c1ccc(NC(=O)Nc2ccc(Cl)cc2)cc1`, the growth was 87.5% (inactive).
To `CN(C)CCCOc1c2ccc(Cl)cc2nc2c1oc1ccccc12` belongs 18% (inactive); to `Cc1cccc2sc(/N=C(\N)C(Br)Br)nc12`, 18.2% (inactive); to `Clc1ccc2c(NCCCN3CCOCC3)c3oc4ccccc4c3nc2c1`, 29.9% (inactive).
As to `CCCC(=O)NC(c1ccc2c(c1)OC(F)(F)O2)c1cc(C)c2cccnc2c1O` (stereo not given), the growth was 19.4% (inactive).
To `COc1cc(/C=C/C(=O)c2cc(OC)c(OC)c(OC)c2)ccc1Oc1nc(NCCO)nc(N2CCOCC2)n1` belongs 9.45% (active); to `O=C(CCCN1C(=O)/C(=C/c2ccccc2F)SC1=S)N1CCOCC1`, 87.6% (inactive); to `CN1C(=S)N(C)C2C1NN=C1SC(c3ccccc3)=CC(=O)N12` (stereo not given), 96.2% (inactive).
To `Clc1ccc(Cc2nnc3sc(-c4cccnc4)nn23)cc1` belongs 100% (inactive); to `N[C@@H](Cc1cn(-c2c3ccccc3nc3ccccc23)nn1)C(=O)O`, 98.2% (inactive); to `COc1ccc(C(=O)c2cc(C(=O)/C=C/c3c(Cl)cccc3Cl)c3cc(C)ccn23)cc1`, 94.2% (inactive).
To `COc1cccc(N2CCN(c3ncnc4c3[nH]c3ccc(F)cc34)C[C@@H]2C)c1` belongs -28.2% (active); to `CCN1C(=S)N(CC)C2C1N=C(SC)N2/N=C/C=C/c1ccccc1[N+](=O)[O-]` (stereo not given), 91.8% (inactive); to `O=C(CSc1nnc(-c2ccc3nc(-c4ccc(Cl)cc4)[nH]c3c2)o1)Nc1ccc(C(=O)/C=C/c2ccc(Cl)cc2)cc1`, 84.9% (inactive).
Consider `COc1ccc(-c2nc3ccc(-c4nnc(SCC(=O)Nc5ccc(C(C)=O)cc5)o4)cc3[nH]2)cc1`, for which the growth is 113% (inactive).
To `COC(=O)C1CCCN(S(=O)(=O)/N=C2\NC(=O)NC2=C(Cl)Cl)C1` (stereo not given) belongs 102% (inactive); to `C#Cc1nc(C2=C(C)C(OC(=O)CCC(=O)O)CC2)cs1` (stereo not given), 101% (inactive); to `COc1cccc(NC2=CC(=O)C(C)=C(C)C2=O)c1`, 80.5% (inactive).
To `NS(=O)(=O)c1cccc(Nc2nc(SCC(=O)c3ccc(Br)cc3)nc3ccccc23)c1` belongs 74.9% (inactive); to `COc1ccc(/C=N/NC(=O)c2[nH]c3ccc(Br)cc3c2-c2ccccc2)s1`, 50% (inactive); to `O=C1C2=C(C(=O)c3c(O)cccc31)C(c1ccco1)c1sc(=O)[nH]c1S2` (stereo not given), -73.6% (active).
To `CCN1C(=S)N(c2ccccc2)C2NC(=O)N(/N=C/C=C/c3ccccc3OC)C21` (stereo not given) belongs 87.5% (inactive).
Turning to `N[C@@H](Cc1cn(-c2ccnc3ccccc23)nn1)C(=O)O`, the growth was 93.2% (inactive).
Turning to `CCOC(=O)c1c(Nc2ccccc2)nn2c(N)c(C#N)c(-c3ccccc3)nc12`, the growth is 93.9% (inactive).
To `C#Cc1nc(C2=C(C)C(=N\O)/C(=N/O)C2)cs1` belongs 98.2% (inactive); to `C[C@@H]1CN(c2ccc3ncc(C#Cc4cncc(C(=O)Nc5ccc(CN6CCN(C)CC6)c(C(F)(F)F)c5)c4)n3n2)C[C@H](C)O1`, -26.7% (active); to `N#Cc1nc(-c2ccccc2)oc1S(=O)(=O)N1CCN(CCc2ccccn2)CC1`, 77.2% (inactive).
To `COc1ccc(NC2=C(Cl)C(=O)C(C)=C(C)C2=O)cc1OC` belongs 88.9% (inactive); to `Cn1cc(-c2cc(N)n3nc(-c4cn(C)c5ccc(Br)cc45)cc3n2)c2cc(Br)ccc21`, 90.3% (inactive); to `CCCCN1C(=O)/C(=c2\sc3n(c2=O)C2C(NN=3)N(CC)C(=O)N2CC)c2cc(Cl)ccc21` (stereo not given), 82% (inactive).
To `Nc1cc(-c2c[nH]c3ccc(Cl)cc23)nc2cc(-c3c[nH]c4ccc(Cl)cc34)nn12` belongs 70.8% (inactive); to `CC(C)(O)c1cncc(-c2ccc3ncnc(N4CCc5cc(F)c(Cl)cc54)c3c2)c1`, 18.6% (inactive).
For the compound `COc1ccc(C(=O)/C=C/c2ccc(Oc3nc(NCCO)nc(N4CCOCC4)n3)c(OC)c2)cc1`, the growth is 86.2% (inactive).
To `Cn1c(SCC(=O)Nc2ccc(-c3nc4ccc([N+](=O)[O-])cc4[nH]3)cc2)nc2ccccc2c1=O` belongs 91.1% (inactive); to `Fc1ccc(-c2cc3nc(C(Cl)Cl)nc(-c4ccccc4)n3n2)cc1`, 52% (inactive).
To `Cc1c(NC(=O)CSc2nc3sc4c(c3c(=O)n2-c2ccc(Cl)cc2)CCCC4)c(=O)n(-c2ccccc2)n1C` belongs 88.9% (inactive).
To `COc1ccc(-n2c(SCC(=O)Nc3ccc(-c4nc5ccccc5[nH]4)cc3)nc3ccccc3c2=O)cc1` belongs 62.3% (inactive); to `O=C(NNc1nc2cc(F)ccc2n2c(CN3CC4(COC4)C3)ccc12)c1cnccn1`, 22.4% (inactive).
As to `COc1cc(/C=C/C(=O)c2ccc(F)cc2)ccc1Oc1nc(NCCO)nc(N2CCOCC2)n1`, the growth was 84.6% (inactive).
With `C[C@@H](Nc1c(C#N)cnc2ccc(-c3cnc(N)nc3)cc12)c1ccccc1`, the growth is 11.8% (inactive).
